# Screening results: PubChem BioAssay, National Center for Advancing Translational Sciences (NCATS)
# Rows were chosen to be rich in hits. Some 10% of all compounds tested hit in one or more screens of this group.
# HEK cytotox = cytotoxic compounds in HEK 293 cells; HEK 293 viability, ATP luminescence (CellTiter-Glo), 48-72 h; 94,000 compounds, 6.6% hits; Potency, µM (series often up to 115 µM), for the others: at the highest dose activity change, negative = cytotoxicity, most hits filed as inhibitors; further: on the % scale 0 is the no-effect control and ±100 the full control effect; nearly all actives have a fitted effect of over 60% in size
#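 Pintool-delivered compounds were incubated with HEK 293 cells (250 cells/well) at 37 degree Celsius for 48 or 72 hr. ATP-dependent luminescence (CellTiter-Glo) then reported remaining viable cells.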
# FLuc inh-1 = Photinus pyralis luciferase inhibition; P08659; purified P. pyralis luciferase, luminescence, biochemical; Potency, µM (doses to about 115 µM), usual class: inhibitors; 76,000 compounds, 2.5% hits; AID 1347043; further: on the % scale 0 is the no-effect control and ±100 the full control effect; nearly all actives have a fitted effect of over 65% in size
# Target sequence (P08659 whole entry, looked up): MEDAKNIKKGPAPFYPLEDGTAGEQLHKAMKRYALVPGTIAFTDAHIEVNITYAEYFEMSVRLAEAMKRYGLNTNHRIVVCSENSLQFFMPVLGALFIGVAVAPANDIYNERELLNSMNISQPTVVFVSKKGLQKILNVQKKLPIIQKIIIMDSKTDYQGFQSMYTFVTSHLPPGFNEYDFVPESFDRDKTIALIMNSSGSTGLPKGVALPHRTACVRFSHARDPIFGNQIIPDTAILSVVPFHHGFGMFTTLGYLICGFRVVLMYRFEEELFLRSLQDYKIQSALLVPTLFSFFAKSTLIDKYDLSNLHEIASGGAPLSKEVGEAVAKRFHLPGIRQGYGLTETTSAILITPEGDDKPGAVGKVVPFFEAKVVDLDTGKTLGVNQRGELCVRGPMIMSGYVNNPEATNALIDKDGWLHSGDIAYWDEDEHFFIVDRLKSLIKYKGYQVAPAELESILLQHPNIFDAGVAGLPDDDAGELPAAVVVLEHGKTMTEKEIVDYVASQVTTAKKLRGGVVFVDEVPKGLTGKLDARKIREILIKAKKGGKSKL
#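 Luminescence read by CCD imager after adding enzyme (10nM final) to wells holding compound, titrated in qHTS. Substrates 10uM each D-luciferin and ATP; buffer 50mM Tris acetate pH 7.5, 10mM Mg acetate, Tween-20, BSA.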
# 3T3 cytotox = cytotoxic compounds in NIH 3T3 cells. NIH 3T3 viability, CellTiter-Glo ATP luminescence, 48-72 h. 94,000 compounds, 4.3% hits. Potency, µM (titrated, usually from 96.7 µM), without a hit: at the highest dose activity change, negative = cytotoxicity, most hits filed as inhibitors; further: on the % scale 0 is the no-effect control and ±100 the full control effect; nearly all actives have a fitted effect of over 55% in size
#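 Cytotoxicity was measured by CellTiter-Glo ATP luminescence after 48 or 72 h compound exposure at 37 °C. Mouse NIH 3T3 fibroblasts were seeded at 400 cells/well and dosed by 23 nL pin transfer.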
# hNpr1 antagonist = human Npr1 receptor antagonism; Potency, µM (titrated, usually from 46.3 µM), for inactives: top-dose activity change, negative = inhibition, usual class: inhibitors; 76,000 compounds, 1.6% hits; HEK293 hNpr1 GloSensor cGMP, ANP-stimulated luminescence; calls by dose curve; further: on the % scale 0 is the no-effect control and ±100 the full control effect; nearly all actives have a fitted effect of over 60% in size
#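 Compound pre-incubated 30 min at room temperature on GloSensor-loaded HEK293 cells stably carrying hNpr1 and the pGS-40F cGMP biosensor. Stimulation uses hNppA at 0.1 nM final; luminescence is taken at baseline and 20 min post-agonist.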
# GPT2 inhibitor = GPT2 alanine aminotransferase inhibition | Potency, µM (doses to about 57.7 µM), without a hit: at the top dose activity change, negative = inhibition, usual class: inhibitors | AID 1671188 | Recombinant GPT2, coupled pyruvate oxidase/HRP Amplex Red fluorescence | 100,000 compounds, 0.25% hits; further: on the % scale 0 is the no-effect control and ±100 the full control effect; nearly all actives have a fitted effect of over 60% in size
#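 Fluorescence of coupled pyruvate oxidase/HRP/Amplex Red system (50uM Amplex, 30 min, dark) reports pyruvate formed by GPT2. Enzyme reaction: 10ng/uL GPT2, 2mM L-alanine, 250uM a-KG, 30 min room temperature, pH 7.5; 50uM AOA control.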
# FLuc SDR -ATP = stabilizes firefly luciferase without ATP; Potency, µM (doses to about 32.7 µM), inactives show at the top dose activation (signal gain), actives largely listed as activators; Purified FLuc-C-HiBiT, Nano-Glo HiBiT luminescence, no ATP; shares compounds with FLuc inh-1; 1,300 compounds, 7.8% hits; further: nearly all actives have a fitted effect of over 55% in size
# FLuc SDR ATP = firefly luciferase binding stabilization, ATP added | shares compounds with FLuc inh-1 | purified FLuc-C-HiBiT + ATP, HiBiT complementation luminescence | Potency, µM (highest dose often 32.7 µM), inactives show top-dose activation (gain of signal), actives largely listed as activators | 1,300 compounds, 8.7% hits | AID 1963319;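 further: signal reports ligand binding via conformational change of the enzyme rather than luciferase catalysis; % of control where 0% means no effect; nearly all actives have a fitted effect of over 55% in size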
# FLuc inh-2 = blocks firefly luciferase enzymatic activity | Potency, µM (doses to about 32.7 µM), for inactives: at the top dose activity change, negative = inhibition, usual class: inhibitors | purified FLuc-C-HiBiT enzyme, luciferin luminescence | 1,300 compounds, 42% hits | shares compounds with FLuc inh-1; further: on the % scale 0 is the no-effect control and ±100 the full control effect; nearly all actives have a fitted effect of over 70% in size
# * hit, by the source's call; i = inactive; ? = inconclusive; nt = no result shown; [ ] = remark or other dose. Unless noted, the call rests on the fitted dose curve; in most records, active means well fitted curve in the direction sought with a large enough effect; inconclusive means small, poorly fitted or top-dose-only effect, or another doubt; inactive means no such curve, though single readings can be large; an effect the other way counts as inactive or inconclusive. Potency means the concentration at half of the fitted maximal effect.
SMILES,HEK cytotox,FLuc inh-1,3T3 cytotox,hNpr1 antagonist,GPT2 inhibitor,FLuc SDR -ATP,FLuc SDR ATP,FLuc inh-2
COc1cccc(CN2CCC3(CC2)NC(=O)c2ccccc2O3)c1,-18%,i,-20%,0%,0%,nt,nt,nt
O=C(c1ccccc1F)N1CCCC(C(=O)N2CCC(N3Cc4cccn4C3=O)CC2)C1 (configuration not stated),?,nt,-29%,nt,1%,nt,nt,nt
N=c1nc(N2CCCCC2)cc(N)n1O,nt,nt,nt,nt,-11%,nt,nt,nt
CCC[C@H](C)Oc1nc(N)c2[nH]c(=O)n(CCCCCN3CCCCC3)c2n1,nt,nt,nt,nt,nt,13%,9%,-3%
CC1(c2ccccc2)N(Cc2ccccc2)C(=O)OC12CCN(C(=O)c1cccc(Cl)c1)CC2 (configuration not stated),-29%,i,?,0%,-13%,nt,nt,nt
COc1cccc(-c2nc(-c3ccc(C(=O)O)cc3)no2)c1,nt,nt,nt,nt,nt,?,0.88µM*,0.79µM*
O=c1cc(N2CCOCC2)oc2c(-c3cccc(F)c3)nccc12,?,i,?,4%[70.6 µM],4%[88.5 µM],nt,nt,nt
Cc1nnc2ccc(N3CCN(C(=O)C(C)(C)C)CC3)nn12,-25%[172 µM],nt,-21%[138 µM],nt,nt,nt,nt,nt
C=CCNC(=O)c1coc(COc2ccc3c(c2)C(c2ccc(C)cc2)N(C(=O)C2CC2)CC3)n1 (configuration not stated),?,i,?,-20%,-13%,nt,nt,nt
CC(=O)NC1CC2(CCN(C(=O)C3CCN(C)CC3)CC2)c2ccccc21 (configuration not stated),45µM*,nt,35µM*,nt,-12%,nt,nt,nt
CN(CC1CCOCC1)C(=O)NCCc1ccccc1,6%,?,i,1%,i,nt,nt,nt
Cc1c(Cl)cccc1NC(=O)Cn1c(C)cc2nc3n(c(=O)c21)CCCC3,-17%,i,-31%,-5%,i,nt,nt,nt
O=C(Nc1c(C(=O)O)oc2ccccc12)c1ccc(C(F)(F)F)cc1,nt,nt,nt,nt,nt,15%,9%,9.9µM*
Cn1nc(-c2nncn2CC2CC2)c2c1CCN(C(=O)Cc1c[nH]c3ccccc13)C2,-16%,i,-17%,1%,-17%,nt,nt,nt
COc1ccccc1NC(=O)C1CN(C2CCCC2)C(=O)N1 (configuration not stated),-18%[172 µM],nt,-24%[138 µM],nt,i,nt,nt,nt
O=S(=O)(c1ccc2c(c1)OCCO2)N1CCCC(c2nc(CCOCC3CC3)no2)C1 (configuration not stated),?,i,-29%,-15%,i,nt,nt,nt
CC(=O)NC1CCN(Cc2cn(-c3ccc(C)cc3)nc2-c2cccc(C)c2)C1 (configuration not stated),?,13µM*,?,-1%,i,15%,9%,?
Cc1ccc(CN2C(=O)OC(c3cccc(NC(=O)c4ccccc4)c3)C2C(=O)NCCC(C)C)cc1 (configuration not stated),?,i,?,-10%,-22%,nt,nt,nt
O=C(NCc1ccccc1)Nc1cccc(-c2nnc3n2CCCC3)c1,?,i,-14%,-3%,i,nt,nt,nt
CNC(=O)c1cccc(-c2cnc(Nc3ccc(Cl)cn3)c3c2CCO3)c1,?,3.2µM*,?,?,1%[88.5 µM],18%[49.3 µM],17%[49.3 µM],?
COc1ccc(OC)c(-c2nc3ccc(OC)cc3s2)c1,nt,nt,nt,nt,nt,21%,14%,?
CC1CCCCN1c1csc2ccc(F)cc2c1=O (configuration not stated),nt,nt,nt,nt,nt,29%,19%,8.8µM*
CSCCC(=O)N1CCc2[nH]nc(-c3ccc(C(F)(F)F)cc3)c2C1,?,?,?,-14%,?,nt,nt,nt
